Experimental data: PubChem BioAssay
Unmarked numbers belong to inactive results.

Assay: yeast growth modulation, basal conditions, primary screen, YJM789 clinical isolate, OD600, 24 h (AID 1089);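 further: growth of clinical yeast isolate S. cerevisiae YJM 789 seeded 1000 cells per well; test concentration not given here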
Conditions: S. cerevisiae YJM789 growth, higher = more signal, called active from +8 up or from −8 down

Compound	z-score
COC(=O)c1c(CC[C@@H](CO)NC(=O)NCCc2c[nH]c3ccccc23)oc(C(=O)Cc2ccccc2)c1C(=O)OC	0.433
CC(C)[Si](C#CCCCC#N)(Oc1ccccc1Br)C(C)C	1.13
COc1cc(CO)cc(I)c1O[C@H]1C=C(C(=O)NCCO)C[C@@H](N(C(=O)c2cc3ccccc3oc2=O)C2CCCCCC2)[C@@H]1O	-0.13
C=CCC(OC(C)=O)[C@@H]1[C@@H](N(Cc2ccc(-c3cccc(C(F)(F)F)c3)o2)C(=O)c2cccc3ccccc23)c2cc(OCCCO)ccc2N1C(=O)Cc1ccc2ccccc2c1 (stereo partly drawn)	0.1
CC(c1ccccc1)C(O)C1C=CC2C(=O)N(C)C(=O)C2N1NC(=O)OC(C)(C)C (stereo not drawn)	0.476
COc1ccc(CCNC(=O)[C@@]2(C)c3ccccc3C(=O)N(c3ccc(C)cn3)[C@H]2c2ccc(CO)cc2)cc1	-1.39
C#CCNCc1ccccc1	-0.514
CC[C@@H]1C=C(C(=O)O)[C@H](c2ccc(C)cc2)N1S(=O)(=O)c1ccc(C)cc1	-1.23
COCCCNC(=O)[C@@H]1c2ccccc2C(=O)N(Cc2ccccc2OC)[C@H]1c1ccc(CO)cc1	0.118
C=CCOC(=O)[C@H]1[C@@H]2C(=O)O[C@@H](c3ccccc3)[C@@H](c3ccccc3)N2[C@@H](c2ccc(OCCOC(=O)[C@@H]3C[C@@H]4C(=O)N5CCC[C@H]5C(=O)N4[C@@H]3c3cccc(OCCO)c3)cc2)[C@]12C(=O)Nc1ccc(I)cc12	0.151
CC(=O)NCCCC[C@@H]1NC(=O)[C@H]2C[C@@H](C(=O)O)[C@@H](c3ccc(O)cc3)N2C1=O	2.13
CCCC=C(CCC)[C@@H](NS(=O)(=O)c1ccc(Cl)cc1)c1ccc(C(=O)OC)cc1	-0.288
[N-]=[N+]=NCc1ccccc1[C@@H]1OC(c2ccc(OCCCO)cc2)=N[C@]1(CCS(=O)(=O)c1ccccc1)C(=O)N1CCCCC1	-0.238
C=CCC(OC(C)=O)[C@@H]1[C@@H](N(Cc2ccc(-c3ccccc3)cc2)C(=O)Cc2ccc(F)cc2)c2cc(OCCCO)ccc2N1C(=O)c1ccc2ccccc2c1 (stereo partly drawn)	0.245
CCCCCCCCCCC(O)C1C=CC2C(=O)NC(=O)C2N1Nc1ccc(Cl)cc1Cl (stereo not drawn)	1.52
COc1ccc([Si](C)(C)[C@@H]2[C@@H](CCn3cc(CCO)nn3)O[C@]3(C(=O)N(Cc4cccc(N5C(=O)c6cccc7cccc5c67)c4)c4ccccc43)[C@H]2C)cc1	1.29
COCCCNC(=O)[C@@]1(CCS(=O)(=O)c2ccccc2)N=C(c2ccc(OCCCO)cc2)O[C@H]1c1ccccc1N=[N+]=[N-]	-1.2
O[C@@H](Cc1ccccc1)[C@@H](/C=C/C1CC1)NCc1cccc(Cl)c1	-2.26
CCC(CC)C(O)C1C=CC2C(=O)N(c3ccccc3)C(=O)C2N1Nc1ccccc1 (stereo not drawn)	0.296
COC(=O)[C@@]1(Cc2ccccc2)[C@H]2c3cc(C(=O)N4CCCC4)n(Cc4ccc(O)c(OC)c4)c3C[C@H]2CN1C(=O)c1ccccc1	1.21
COCCCNC(=O)[C@@]1(Cc2ccccc2CN=[N+]=[N-])N=C(c2ccc(OCCCO)cc2)O[C@H]1c1ccccc1CN=[N+]=[N-]	-2.06
COc1ccc(-c2cc3c(c(Cc4ccccc4)n2)[Si](C(C)C)(C(C)C)OC3)cn1	1.64
CC(C)(C)OC(=O)CC[C@]1(C(=O)NCCN2CCOCC2)COC(c2ccc(OCCCO)cc2)=N1	0.57
CC(C)[Si](C#CCCCC#N)(O[C@H](c1ccccc1)c1cn(Cc2cccc(Cl)c2)nn1)C(C)C	-0.135
COc1ccc(C(=O)Nc2ccc(CN3C(=O)[C@]4(O[C@H](CC(=O)N5CCC[C@H]5CO)[C@@H]([Si](C)(C)c5ccc(OC)cc5)[C@@H]4C)c4ccccc43)cc2)cc1	-0.676
CC(C)(C)OC(=O)CC[C@@]1(C(=O)N2CCCCC2)N=C(c2ccc(OCCCO)cc2)O[C@@H]1c1ccccc1	-1.23
O=C1NC(=O)C2C1C=CC(C(O)C1CC=CCC1)N2Nc1ccccn1 (stereo not drawn)	1.13
[N-]=[N+]=Nc1ccccc1C[C@]1(C(=O)N2CCCCC2)COC(c2ccc(OCCCO)cc2)=N1	1.73
